Sampled rows, rich in hits. Any-hit rate of the full collection: about 21%.
DT40 TDP1 no CPT: qHTS for Inhibitors of human tyrosyl-DNA phosphodiesterase 1 (TDP1): qHTS in cells in absence of CPT. DT40 Tdp1-/- hTDP1 cells, no CPT, ATP luminescence, 48 h. Potency, µM (top dose mostly 46.2 µM), for the others: top-dose activity change, negative = growth inhibition, most hits filed as inhibitors. hit rate 15% among 420,000; note: potency is the fitted concentration of half-maximal effect; % is set by controls: 0 for no effect and ±100 for the full control effect; nearly all actives have a fitted effect of over 55% in size
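Growth of hTDP1-complemented DT40 Tdp1-knockout cells is measured by ATP luminescence after at least 48 hr compound exposure at 37 °C, with DMSO substituting for the 20 nM CPT used in the parallel screen.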
DRD3 agonist: qHTS of D3 Dopamine Receptor Agonist: qHTS; D(3) dopamine receptor (Homo sapiens), P35462; D3R DiscoveRx beta-arrestin cells, luminescence, 90 min; max activation, %; hit rate 0.58% among 410,000; AID 652048, 2013; in the data active = max activation above about 30%; note: 0% is about no effect
Target sequence (P35462 whole entry, looked up): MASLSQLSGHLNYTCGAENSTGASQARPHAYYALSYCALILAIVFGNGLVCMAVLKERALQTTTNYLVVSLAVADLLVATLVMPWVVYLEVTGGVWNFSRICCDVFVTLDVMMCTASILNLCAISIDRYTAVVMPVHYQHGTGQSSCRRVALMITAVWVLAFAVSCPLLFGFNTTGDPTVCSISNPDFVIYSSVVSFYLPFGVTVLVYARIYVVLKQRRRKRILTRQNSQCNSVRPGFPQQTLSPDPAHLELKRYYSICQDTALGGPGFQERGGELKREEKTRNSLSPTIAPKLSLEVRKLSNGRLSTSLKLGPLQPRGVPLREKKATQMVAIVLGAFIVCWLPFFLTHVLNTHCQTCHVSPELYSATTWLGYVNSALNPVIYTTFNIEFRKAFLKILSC
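Agonist mode: compounds and dopamine controls were applied to plated cells for 90 min at 37 degrees C after an overnight attachment at 1500 cells/well. Luminescent read-out followed 30 - 60 minutes at room temperature with DiscoveRx detection reagent.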
TDP1 cell CPT: qHTS for Inhibitors of human tyrosyl-DNA phosphodiesterase 1 (TDP1): qHTS in cells in presence of CPT | chicken DT40 Tdp1-/-;hTDP1 cells + 20 nM CPT, ATP luminescence, 48 h | Potency, µM (top dose mostly 46.2 µM), for the others: at the highest dose activity change, negative = growth inhibition, hits mostly inhibitors | hit rate 12% among 420,000 | AID 686979, 2013; note: potency is the fitted concentration of half-maximal effect; % is set by controls: 0 for no effect and ±100 for the full control effect; nearly all actives have a fitted effect of over 55% in size
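Chicken DT40 Tdp1-/- cells complemented with human TDP1, 400 cells/well, exposed to compounds plus 20 nM camptothecin for at least 48 h at 37 C; viability read as ATP content by CellTiter-Glo luminescence.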
IL-1B inflam inh: qHTS for Inhibitors of Inflammasome Signaling: IL-1-beta AlphaLISA Primary Screen | THP-1 LPS/ATP IL-1B secretion, AlphaLISA, 16 h; stronger effect = lower value | activity change, % at 57.5 µM | hit rate 4.7% among 360,000; in the data active = activity change below about -50%; inconclusive = mostly about -30% to -49%; note: % is set by controls: 0 for no effect and ±100 for the full control effect
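THP-1 cells pretreated 1 hr with compounds (up to 57.5 uM final), then stimulated with LPS (250 ng/mL final) plus ATP (1.25 mM final); secreted IL-1B measured by AlphaLISA after 16 hr, decreased signal indicating inhibition.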
ClpP mod: qHTS Assay for Activators of ClpP; hit rate 1.9% among 340,000; Potency, µM (titrated, usually from 57.5 µM), for the others: at the highest dose activity change, negative = active; ATP-dependent Clp protease proteolytic subunit (Bacillus subtilis (strain 168)), P80244; purified B. subtilis ClpP, FRET peptide cleavage, 20 min; AID 651965, 2013; active = well fitted falling curve with a large enough effect; inconclusive = small, poorly fitted or top-dose-only effect; inactive = no such curve, though single readings can be large or run the other way; note: potency is the fitted concentration of half-maximal effect; the source files actives as falling curves though it sought activators and does not explain the sign; nearly all actives have a fitted effect of over 65% in size
Target sequence (P80244 whole entry, looked up): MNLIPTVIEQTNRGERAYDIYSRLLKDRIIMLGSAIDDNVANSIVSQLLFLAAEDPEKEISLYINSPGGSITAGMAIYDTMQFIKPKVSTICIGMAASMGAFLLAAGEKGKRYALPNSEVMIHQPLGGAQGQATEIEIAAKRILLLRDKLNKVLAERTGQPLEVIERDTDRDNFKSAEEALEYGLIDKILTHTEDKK
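Purified B. subtilis ClpP, 10 microg/mL final in Tris/HCl pH8 with KCl, BSA, glycerol and Tween-20, cleaved an Abz/nitrotyrosine-quenched decapeptide. Fluorescence (ex 320, em 430) was read at 0 and 20 min at room temperature. Delta was normalized to 5.8 microM ADEP and DMSO/no-enzyme controls.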
D3 antag: qHTS of D3 Dopamine Receptor Antagonist: qHTS. D3R cells, DiscoveRx beta-arrestin luminescence, antagonist mode; stronger effect = lower value. max response, negative = inhibition, %. hit rate 2.5% among 360,000. AID 652054, 2013; in the data active = max response below about -50%; inconclusive = no clear call, values can overlap the other calls; note: % is set by controls: 0 for no effect and ±100 for the full control effect
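Cells expressing the human receptor were seeded at 1500 cells/well, incubated overnight at 37 degrees C in 5% CO2, then exposed to library compounds with dopamine controls for 90 minutes at 37 degrees C before luminescent detection.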
* = called active by the depositor; ? = inconclusive; . = no result given; [ ] = remark or other dose. Unless noted, calls come from the whole dose curve; as a rule, active = well fitted inhibition curve with a large enough effect; inconclusive = small, poorly fitted or top-dose-only effect; inactive = flat fitted curve, though single readings scatter.

SMILES | DT40 TDP1 no CPT | DRD3 agonist | TDP1 cell CPT | IL-1B inflam inh | ClpP mod | D3 antag
Cc1ccc(NC(=O)c2ncn(CCCNCCCN3CCCC3=O)n2)cc1C | -2% | -3 | ? | -8 | 0% | -14
COc1cc(C(C)=O)ccc1OCC(=O)Nc1ccc(Cl)c(S(=O)(=O)N2CCOCC2)c1 | 18µM* | 15 | 23µM* | 0 | -6% | 24
COc1ccccc1NC(=O)c1ccc2oc(=O)c(S(=O)(=O)c3ccccc3)cc2c1 | -2% | -9 | -4% | . | -21% | .
Cc1c(C(=O)N2CCCC2)sc2ncnc(NCCCN3CCOCC3)c12 | 0% | . | 9% | . | . | .
CCOc1ccc2nc(NC(=O)CSc3ccccc3)sc2c1 | 26µM* | 1 | ? | -9 | -2% | 18
Cn1c(/C(C#N)=C(\O)c2cccc(F)c2)nc2ccccc21 | ? | 0 | -1% | 2 | -4% | -51*
Cc1cccc(NC(=O)CC2Nc3cccc4cccc(c34)NC2=O)c1 (centres undefined) | ? | -5 | 16µM* | 10 | -8% | 9
O=C(CCn1cnc2ccccc2c1=O)Nc1nc(-c2ccc(Br)cc2)cs1 | 16µM* | 13 | ? | -9 | 1% | -2
c1ccc2c(C3OCC4(CCCCC4)CO3)cccc2c1 | ? | 1 | -21% | 55 | 1% | 12
CCc1nc(N2CCC3(CC2)OCCO3)c2nnn(Cc3ccccc3Cl)c2n1 | 16µM* | -3 | ? | ? | -5% | 9
COc1ccc(-n2cc(-c3ccccc3)c3c(N4CCCC(C)C4)ncnc32)cc1 (centres undefined) | 10µM* | 6 | 16µM* | . | -14% | .
COC(=O)c1ccc(Cl)c(NC(=O)C2CCN(S(=O)(=O)Cc3ccccc3)CC2)c1 | -14% | -17 | -24% | . | -1% | .
CCc1nnc(N/N=C/c2cc(Br)c(O)cc2O)n1N | ? | -2 | 4.1µM* | 43 | . | 6
CC(C)(C)NC(=O)C(c1ccccn1)N(C(=O)C1CSC(=O)C1)c1ccccc1F (centres undefined) | 0% | 6 | 5% | -15 | -2% | ?
Cc1nnc(N/N=C/c2cccc(C(F)(F)F)c2)n1N | -5% | -12 | -22% | 29 | -1% | 3
CCc1ccc(CNC(=O)COc2cc(=O)n(CC)c3ccccc23)cc1 | 26µM* | -30 | ? | . | -13% | .
COCCNC(=O)CSC1=N/C(=C/c2ccc(Cl)c(Cl)c2)C(=O)N1c1ccccc1F | 21µM* | -2 | 15µM* | -99* | ? | 6
Cc1ccc(-c2nc(N)sc2-c2ccc(C)cc2)cc1 | 16µM* | 2 | ? | -25 | . | -16
COc1cc(/C=C2\CCC(C)C3=C(c4cc(OC)c(OC)c(OC)c4)C(C#N)=C(N)OC32)cc(OC)c1OC (centres undefined) | 3.7µM* | -4 | 2.6µM* | -16 | -11% | 0
Cc1ccc(C)c(NC(=O)CN(C)C(=O)c2cc(-c3cccs3)nn2-c2ccccc2)c1 | -28% | -2 | -19% | 1 | -1% | 9
CC1(C)Cc2c(ccc3ccccc23)C2=C(C(=O)N3CCCC3)C(=O)C(=O)N21 | 8.2µM* | 6 | 8.2µM* | 71 | . | 26
CCOC(=O)c1ccc(Nc2ncccc2[N+](=O)[O-])cc1 | ? | -12 | -30% | -1 | -1% | 2
CC(=O)Nc1ccc(S(=O)(=O)NCCc2csc3nc(-c4cccc(C)c4)nn23)cc1 | 21µM* | 3 | ? | . | 1% | .
O=C(CN1Cc2ccccc2OC(c2ccccc2F)C1)NC(c1ccccn1)C(F)(F)F (centres undefined) | ? | . | -5%[9.04 µM] | . | . | .
CCN(c1ccccc1)S(=O)(=O)c1ccc(C(=O)NCCc2ccc(S(N)(=O)=O)cc2)cc1 | ? | -5 | 23µM* | 18 | . | -19
SMILES | DT40 TDP1 no CPT | DRD3 agonist | TDP1 cell CPT | IL-1B inflam inh | ClpP mod | D3 antag
CCc1ccc(NC(=O)c2ccc(F)c(S(=O)(=O)NC3CCCCCC3)c2)cc1 | 21µM* | -9 | ? | . | -2% | .
CCN(c1cccc(C)c1)S(=O)(=O)c1ccc(-c2cc(C)no2)s1 | 2.6µM* | -4 | 2.9µM* | 30 | 3% | -13
C=CCC[C@H](Cc1ccc(F)cc1)C(=O)OC[C@H](Cc1c[nH]c2ccccc12)NC(=O)[C@@H](CC=C)CC(=O)N[C@H](CO)Cc1ccccc1 | -81% | 6 | ? | ? | 1% | 28
CCOC(=O)C1(Cc2ccccc2C)CCCN(Cc2ccc(NC(C)=O)cc2)C1 (centres undefined) | ? | 0 | -27% | 18 | . | 13
Fc1cccc(CSc2nc(NCCc3ccccc3)c3ccccc3n2)c1 | 23µM* | 7 | 16µM* | . | -3% | .
Cc1ccc(NC(=O)C2CCN(c3ncccn3)CC2)cc1F | -10% | 5 | -21% | . | -18% | .
Cc1ccc(S(=O)(=O)N2CCC(n3c(C)nc4cccnc43)CC2)c(C)c1 | 7.3µM* | 5 | 6.5µM* | . | -1% | .
CC(=O)Nc1ccc(S(=O)(=O)NC(CC(=O)N(C)Cc2ccccc2)C(C)C)cc1 (centres undefined) | 23µM* | 2 | 12µM* | -3 | 14µM* | -5
Cc1ccc(S(=O)(=O)N(C)C)cc1NC(=O)c1ccncc1 | 1% | -1 | -2% | -6 | -2% | -11
Cc1ccsc1C(=O)NCCC(c1ccccc1)c1ccccc1 | ? | -9 | 1% | ? | . | -14
CCNC(=S)N(CCc1c(C)[nH]c2ccc(OC)cc12)Cc1cccnc1 | -29% | 2 | 7% | -14 | . | 6
CCOC(=O)C1=CN(Cc2cccc(-c3ccc4c(c3)OCO4)c2)S(=O)(=O)N(C)C1C (centres undefined) | 23µM* | 23 | ? | -6 | ? | 65
COc1ccc(C2=NOC(Cn3nc(C(=O)NCC4CC4)cc3-c3ccccc3)C2)cc1 (centres undefined) | ? | -1 | 21µM* | 5 | -5% | 24
Cc1cccc(NC(=O)C2CCCN(S(=O)(=O)c3ccc4c(c3)CCCC(=O)N4)C2)c1 (centres undefined) | . | 3 | . | . | 1% | .
Cc1oc(-c2ccccc2F)nc1CN1CCC(C(=O)NCCC2=CCCCC2)CC1 | 23µM* | -2 | ? | -13 | 1% | -57*
COc1cc2c3c(cccc3c1)C(=O)N(CCN1CCCC1)C2=O | 0.1µM* | -1 | 0.037µM* | -10 | 4% | 0
COc1ccccc1CNC(=O)CCc1c(C)nn(-c2ccc(N3CCCCC3)nn2)c1C | 26µM* | -20 | ? | . | -3% | .
COC(=O)C1CCCN1C(=O)COc1ccc(Cl)cc1Br (centres undefined) | ? | 3 | 18µM* | 8 | 1% | -3

Compound activity (PubChem)
